Here are results for 56 molecules from PubChem BioAssay (Tox21).

The nature of test [1]: cAMP Responsive Elements (CRE) small molecule antagonists, cell-based qHTS assay: qHTS cell viability counter screen (AID 2060913). Further: nearly all actives have a fitted effect of over 40% in size. In short, it runs like this: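 Cytotoxicity read in the same wells as the CRE-bla HEK293T antagonist assay: after 3 h compound with 0.25 uM NKH477 final and 2 h beta-lactamase substrate, CellTiter-Glo luminescence measured.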
Test [2] is described as follows: cAMP Responsive Elements (CRE) small molecule agonists, cell-based qHTS assay: qHTS cell viability counter screen (AID 2060914). Further: nearly all actives have a fitted effect of over 50% in size. In short, it runs like this:
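Cells are seeded and incubated 18 h, treated with compounds in DMSO for 3 h, read for the bla reporter, then given CellTiter-Glo; luminescence is measured after 30 min at room temperature.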

Records with an inconclusive call do not appear. Values without a mark were called inactive. Active and inactive are the calls of the source. The call rests on the fitted dose curve; in most records, active means well fitted cell-killing curve with a large enough effect in the repeat runs; inconclusive means weak or mixed curves, or effect the other way; inactive means flat fitted curve, though single readings scatter.
On the % scale 0 is the no-effect control and ±100 the full control effect.

For `Cc1cc(N)no1`, the Potency entry in test [1] and in test [2] was “inactive” throughout.
For `CN1C(=O)c2ccc([N+](=O)[O-])cc2C1=O`, the Potency entry in test [1] and in test [2] was “inactive” each time.
Regarding `Cc1occc(=O)c1OC(=O)C(C)C`, the Potency entry in test [1] and in test [2] was “inactive” throughout.
For `Nc1c(N=Nc2ccc(-c3ccc(N=Nc4cc(S(=O)(=O)O)c5ccccc5c4N)cc3)cc2)cc(S(=O)(=O)O)c2ccccc12`, the Potency result in test [1] and in test [2] was “inactive” throughout.
`O=C(c1ccccc1)c1ccc(Cl)cc1`: the Potency entry in test [1] and in test [2] was “inactive” each time.
With `Fc1ccc([C@@H]2CCNC[C@H]2COc2ccc3c(c2)OCO3)cc1`, the Potency result in test [1] and in test [2] was “inactive” in each case.
With `CCN(CC)CC(=O)Oc1ccc(NC(C)=O)cc1`, the Potency entry in test [1] and in test [2] was “inactive” throughout.
As for `OC1CCCCCCCCCCC1`, the Potency entry in test [1] and in test [2] was “inactive” each time.
With `CCCCOCCOCCOC(C)=O`, the Potency result in test [1] and in test [2] was “inactive” in each case.
Turning to `O=C1OC(c2ccc(O)cc2)(c2ccc(O)cc2)c2ccccc21`, the Potency result in test [1] and in test [2] was “inactive” throughout.
As for `CC(=O)SCC(CC(=O)c1ccc(C)cc1)C(=O)O` (configuration not stated), the Potency result in test [1] and in test [2] was “inactive” each time.
`C=CC(=O)CCCCC`: the Potency entry in test [1] and in test [2] was “inactive” in each case.
Take `O=C1NC(=O)[C@@H]2CC=CC[C@H]12`: the Potency entry in test [1] and in test [2] was “inactive” throughout.
For `C=CCCCCCCCCCCC`, the viability change, negative = cytotoxic in test [1] is -1.65% [at 8.39 µM]. The activity change, negative = cytotoxicity in test [2] is -4.53% [at 8.39 µM].
Take `CC1(C)O[C@@H]2C[C@H]3[C@@H]4C[C@H](F)C5=CC(=O)CC[C@]5(C)[C@H]4[C@@H](O)C[C@]3(C)[C@]2(C(=O)CO)O1`: the Potency result in test [1] and in test [2] was “inactive” throughout.
With `Cc1ccc(O)c(-n2nc3ccccc3n2)c1`, the Potency entry in test [1] and in test [2] was “inactive” each time.
For the molecule `COc1ccc(Cl)cc1C(=O)NCCc1ccc(S(=O)(=O)NC(=O)NC2CCCCC2)cc1`, the Potency result in test [1] and in test [2] was “inactive” in each case.
With `Cc1cc(N)c(S(=O)(=O)O)cc1Cl`, the Potency result in test [1] and in test [2] was “inactive” in each case.
As to `SCCCCCCCCS`, the Potency result in test [1] and in test [2] was “inactive” each time.
Consider `CCCCCCCCC(=O)OCC(C)OC(=O)CCCCCCCC` (configuration not stated), for which the Potency entry in test [1] and in test [2] was “inactive” each time.
On to `CN(C)C(=O)Nc1ccccc1`, for which the Potency result in test [1] and in test [2] was “inactive” in each case.
As to `CN(C)C(=O)NC1(c2ccccc2)CCN(CCC[C@]2(c3ccc(Cl)c(Cl)c3)CCCN(C(=O)c3ccccc3)C2)CC1`, the viability change, negative = cytotoxic in test [1] was -0.11% [at 18.9 µM]. In addition, the activity change, negative = cytotoxicity in test [2] was -0.87% [at 18.9 µM].
As to `O=S1(=O)CCCC1`, the Potency result in test [1] and in test [2] was “inactive” each time.
Consider `O=C(OCc1ccccc1)c1ccc(O)cc1`, for which the Potency result in test [1] and in test [2] was “inactive” each time.
On to `NC(=O)C1(N2CCCCC2)CCN(CCCC(=O)c2ccc(F)cc2)CC1`, for which the Potency entry in test [1] and in test [2] was “inactive” throughout.
With `CC(=O)c1ccc(O)cc1`, the Potency entry in test [1] and in test [2] was “inactive” throughout.
Consider `CCOB(OCC)OCC`, for which the Potency result in test [1] and in test [2] was “inactive” in each case.
Regarding `CC1(C)[C@@H](OC(=O)CCC(=O)O)CC[C@]2(C)[C@H]3C(=O)C=C4[C@@H]5C[C@@](C)(C(=O)O)CC[C@]5(C)CC[C@@]4(C)[C@]3(C)CC[C@@H]12`, the Potency entry in test [1] and in test [2] was “inactive” throughout.
Turning to `CSc1ccc(Oc2ccc(S(N)(=O)=O)cc2CN(C)C)cc1C`, the Potency result in test [1] and in test [2] was “inactive” throughout.
Regarding `CC(=O)[C@H]1CC[C@H]2[C@@H]3C[C@H](C)C4=CC(=O)CC[C@]4(C)[C@H]3[C@@H](O)C[C@]12C`, the Potency entry in test [1] and in test [2] was “inactive” in each case.
With `CC(=O)Nc1ccc(OCCOCCOc2ccc(NC(C)=O)cc2)cc1`, the Potency result in test [1] and in test [2] was “inactive” throughout.
In the case of `CC(C(=O)O)c1ccc2c(c1)CC(=O)c1ccccc1S2` (configuration not stated), the Potency result in test [1] and in test [2] was “inactive” each time.
With `Nc1nc2ccc(OC(F)(F)F)cc2s1`, the Potency entry in test [1] and in test [2] was “inactive” throughout.
For the molecule `C=CC(=O)OCCCCCCCC`, the Potency entry in test [1] and in test [2] was “inactive” each time.
Regarding `CCCCOC(=O)c1ccc(N)cc1`, the Potency entry in test [1] and in test [2] was “inactive” in each case.
`O=C(c1ccccc1)c1ccc(O)c(O)c1O`: the Potency result in test [1] and in test [2] was “inactive” each time.
Regarding `CCCCCCCCCCCCN1CCOCC1`, the Potency result in test [1] and in test [2] was “inactive” throughout.
Take `CC(C)=CC1CC(C)CCO1` (configuration not stated): the Potency result in test [1] and in test [2] was “inactive” each time.
Take `Nc1nc(Cl)nc2c1ncn2[C@H]1C[C@H](O)[C@@H](CO)O1`: the Potency entry in test [1] and in test [2] was “inactive” each time.
For `CC(=O)O[C@@H]1CC2CCC1(C)C2(C)C` (some centres not stated), the Potency entry in test [1] and in test [2] was “inactive” throughout.
With `CN(C)CCCN1c2ccccc2Sc2ccccc21`, the Potency result in test [1] and in test [2] was “inactive” throughout.
On to `COc1cc(N)ccc1C`, for which the Potency result in test [1] and in test [2] was “inactive” throughout.
Turning to `CCC(C)(CCC(C)C)C(=O)[O-].CCC(C)(CCC(C)C)C(=O)[O-].[Zn+2]` (configuration not stated), the Potency result in test [1] and in test [2] was “inactive” throughout.
Turning to `CC(C)OC(=O)COc1ccc(Cl)cc1Cl`, the Potency entry in test [1] and in test [2] was “inactive” in each case.
Take `Nc1cc(=O)[nH]c(N)n1`: the Potency entry in test [1] and in test [2] was “inactive” each time.
With `CCN1CCOCC1`, the Potency entry in test [1] and in test [2] was “inactive” each time.
For the molecule `c1ccc2cc3c(ccc4ccccc43)cc2c1`, the Potency entry in test [1] and in test [2] was “inactive” in each case.
Consider `Clc1nc(Cl)c(Cl)c(Cl)c1Cl`, for which the Potency result in test [1] and in test [2] was “inactive” each time.
Regarding `NNc1nc(-c2ccccc2)cs1`, the Potency entry in test [1] and in test [2] was “inactive” each time.
In the case of `O=C(O)c1ccc(OCCCOc2ccc(C(=O)O)cc2)cc1`, the Potency entry in test [1] and in test [2] was “inactive” each time.
Take `CSc1ccc(C=O)cc1`: the Potency result in test [1] and in test [2] was “inactive” in each case.
On to `CCCCC(C)C(=O)O` (configuration not stated), for which the Potency entry in test [1] and in test [2] was “inactive” throughout.
As for `CCCCCCCCN`, the Potency result in test [1] and in test [2] was “inactive” throughout.
On to `C=C(C)CCCC`, for which the Potency result in test [1] and in test [2] was “inactive” each time.
For the molecule `O=c1cc(-c2ccc(O)cc2)oc2cc(O)cc(O)c12`, the Potency entry in test [1] and in test [2] was “inactive” each time.
Consider `Clc1ccc2c(Cl)ccnc2c1`, for which the Potency result in test [1] and in test [2] was “inactive” each time.
